Compound activity (PubChem)
Many of the other results were omitted from the sample, so hits are more common in it than they were.
HT1080-NT tox = qHTS for induction of synthetic lethality in tumor cells producing 2HG: qHTS for the HT-1080-NT fibrosarcoma cell line. HT-1080-NT fibrosarcoma viability, CellTiter-Glo ATP luminescence, 48 h. Potency, µM (top dose mostly 46.1 µM), usual class: cytotoxic. actives 1.6% (n = 360,000);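 note: NT is the 2HG producing partner of a matched IDH1 knockdown line; nearly all actives have a fitted effect of over 55% in size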
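Viability of the 2HG-overproducing fibrosarcoma line after 48 hours of compound exposure at 37 degrees C was determined by luminescence with CellTiter-Glo, and concentration-effect curves were then fitted and categorized.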
12-LOX inh = Primary qHTS assay for inhibitors of human arachidonate 12S-lipoxygenase (ALOX12): Round 2 | Polyunsaturated fatty acid lipoxygenase ALOX12 (Homo sapiens), P18054 | purified 12hLO, xylenol orange hydroperoxide absorbance | Potency, µM (doses to about 108 µM), most hits filed as inhibitors | actives 1.1% (n = 580,000) | AID 1671190, 2021
Target sequence (P18054 whole entry, looked up): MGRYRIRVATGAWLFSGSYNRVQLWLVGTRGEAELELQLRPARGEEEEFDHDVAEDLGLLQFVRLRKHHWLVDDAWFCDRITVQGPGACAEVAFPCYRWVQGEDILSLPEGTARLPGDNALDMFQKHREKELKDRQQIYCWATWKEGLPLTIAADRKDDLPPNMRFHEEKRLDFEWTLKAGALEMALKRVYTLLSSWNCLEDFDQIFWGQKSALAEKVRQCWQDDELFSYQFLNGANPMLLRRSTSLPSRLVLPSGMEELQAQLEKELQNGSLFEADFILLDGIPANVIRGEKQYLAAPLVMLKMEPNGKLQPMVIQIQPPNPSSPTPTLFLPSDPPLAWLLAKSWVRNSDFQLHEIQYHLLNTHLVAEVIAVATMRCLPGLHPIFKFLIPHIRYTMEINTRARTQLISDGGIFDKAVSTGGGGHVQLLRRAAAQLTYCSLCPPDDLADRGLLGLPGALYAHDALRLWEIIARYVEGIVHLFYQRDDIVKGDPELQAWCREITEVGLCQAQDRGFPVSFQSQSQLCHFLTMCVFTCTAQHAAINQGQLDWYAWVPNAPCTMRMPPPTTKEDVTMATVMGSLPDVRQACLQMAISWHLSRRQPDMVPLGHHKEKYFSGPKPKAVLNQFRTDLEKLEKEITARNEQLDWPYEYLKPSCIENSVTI
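Purified human 12hLO at 150 nM in 25 mM Hepes, 0.01% Triton X-100, pH 7.0, preincubated 15 min at room temperature with compound. Reaction started with 40 uM arachidonic acid, 30 min at room temperature. Hydroperoxide measured by Fe-xylenol orange, 573/405 nm absorbance ratio.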
HT1080 IDH1KD tx = qHTS for induction of synthetic lethality in tumor cells producing 2HG: qHTS for the HT-1080-IDH1KD cell line. HT-1080 IDH1 knockdown viability, ATP luminescence, 48 h. Potency, µM (titrated, usually from 46.1 µM), actives largely listed as cytotoxic. actives 2% (n = 360,000). AID 686971, 2013
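HT-1080-IDH1KD cells (IDH1 knocked down), 750/well in RPMI with 5% FBS, treated with compound 48 h at 37 degrees C. Viability by CellTiter-Glo luminescence, normalised to DMSO and no-cell wells; concentration-response curves classed.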
DT40 TDP1 CPT = qHTS for Inhibitors of human tyrosyl-DNA phosphodiesterase 1 (TDP1): qHTS in cells in presence of CPT | AID 686979, 2013 | Potency, µM (doses to about 46.2 µM), usual class: inhibitors | actives 12% (n = 420,000) | chicken DT40 Tdp1-/-;hTDP1 cells + 20 nM CPT, ATP luminescence, 48 h; note: nearly all actives have a fitted effect of over 55% in size
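Chicken DT40 Tdp1-/- cells stably complemented with human TDP1 were seeded at 400 cells/well in medium containing 20 nM camptothecin, exposed to pin-transferred compounds, and grown at 37 °C for at least 48 hr. Viability was read as ATP luminescence.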
IL1B secr inh = qHTS for Inhibitors of Inflammasome Signaling: IL-1-beta AlphaLISA Primary Screen. THP-1 LPS/ATP IL-1B secretion, AlphaLISA, 16 h; hits give low values. activity change, % at 57.5 µM. actives 4.7% (n = 360,000); in the data active = activity change below about -50%; inconclusive = mostly about -30% to -49%
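Secreted IL-1B measured by AlphaLISA bead assay after 16 h compound exposure of THP-1 cells; compounds (final up to 57.5 uM) added 1 h before LPS (250 ng/mL) and ATP (1.25 mM) stimulation; lower signal means less secretion.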
DT40 TDP1 no CPT = qHTS for Inhibitors of human tyrosyl-DNA phosphodiesterase 1 (TDP1): qHTS in cells in absence of CPT; actives 15% (n = 420,000); DT40 Tdp1-/- hTDP1 cells, no CPT, ATP luminescence, 48 h; Potency, µM (titrated, usually from 46.2 µM), most hits filed as inhibitors; AID 686978, 2013; note: nearly all actives have a fitted effect of over 55% in size
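Chicken DT40 Tdp1-/- cells stably complemented with human TDP1 were seeded at 400 cells/well with DMSO in place of 20 nM camptothecin. After compound pinning, cells grew at least 48 hr at 37 °C; viability read by CellTiter-Glo luminescence.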
Each line names hits and unclear results; the compound was inactive in the other large screens. Unless noted, calls come from the whole dose curve; as a rule, active = well fitted curve in the direction sought with a large enough effect; inconclusive = small, poorly fitted or top-dose-only effect, or another doubt; inactive = no such curve, though single readings can be large; an effect the other way counts as inactive or inconclusive.

CC(=O)c1cccc(NC(=O)COC(=O)c2ccc(S(C)(=O)=O)c([N+](=O)[O-])c2)c1	HT1080-NT tox inconclusive, HT1080 IDH1KD tx inconclusive, DT40 TDP1 CPT 6.3µM, IL1B secr inh -89, DT40 TDP1 no CPT 10µM
COc1cc2c(cc1OC)CN(C(=O)c1cccc(S(=O)(=O)N3CCc4ccccc43)c1)CC2	DT40 TDP1 CPT 21µM, IL1B secr inh inconclusive, DT40 TDP1 no CPT 16µM
COc1cccc2cc(C(=O)Nc3ccc(C)cc3)c(=O)oc12	12-LOX inh inconclusive (no result: HT1080-NT tox, HT1080 IDH1KD tx, IL1B secr inh)
CCN1C(=O)[C@H]2[C@@H](c3ccc(-c4ccc(C(C)=O)cc4)cc3)N[C@@](C)(C(=O)OC)[C@H]2C1=O	DT40 TDP1 CPT inconclusive (no result: 12-LOX inh)
CC(C)(C)C(=O)NCCCC(=O)NCc1ccccc1	none (no result: HT1080-NT tox, HT1080 IDH1KD tx, DT40 TDP1 CPT, IL1B secr inh, DT40 TDP1 no CPT)
CCOC(=O)C1CCCN(c2c(Nc3cc(C)cc(C)c3)c(=O)c2=O)C1 (configuration not stated)	none
Cc1ccsc1CN1CCc2nc(N3CCN(c4ccccc4F)CC3)ncc2C1	DT40 TDP1 CPT inconclusive, DT40 TDP1 no CPT inconclusive (no result: HT1080-NT tox, HT1080 IDH1KD tx, IL1B secr inh)
Clc1ccc(/C=C/c2ccc3ccccc3n2)cc1Cl	DT40 TDP1 CPT 6.31µM, DT40 TDP1 no CPT 3.55µM (no result: HT1080-NT tox, 12-LOX inh, HT1080 IDH1KD tx, IL1B secr inh)
CN1CCCC(CC2c3ccccc3Sc3ccccc32)C1 (configuration not stated)	HT1080-NT tox 20.6µM, HT1080 IDH1KD tx 18.4µM, DT40 TDP1 CPT inconclusive, IL1B secr inh -57.5, DT40 TDP1 no CPT 8.05µM
O=C(c1ccco1)[C@@H]1[C@@H]2C(=O)N(c3ccc(F)cc3)C(=O)[C@@H]2[C@H]2C=Cc3ccccc3N21	12-LOX inh inconclusive, DT40 TDP1 CPT 6.5µM, DT40 TDP1 no CPT 18µM
Cc1ccc(/C=N/NC(=O)Cc2ccc(Cl)cc2)c(O)c1	HT1080-NT tox inconclusive, HT1080 IDH1KD tx 18.4µM, DT40 TDP1 CPT 16.4µM, DT40 TDP1 no CPT 20.6µM
Cc1cc(C)cc(NC(=O)C(c2ccccc2)N2CCN(C(=O)C3CC3)CC2)c1 (configuration not stated)	none (no result: HT1080-NT tox, HT1080 IDH1KD tx, DT40 TDP1 CPT, IL1B secr inh, DT40 TDP1 no CPT)
COc1ccc(Cl)cc1NC(=O)CN(C)S(=O)(=O)c1ccc2c(c1)CCCN2C(C)=O	DT40 TDP1 CPT 13µM, DT40 TDP1 no CPT 8.2µM (no result: HT1080-NT tox, HT1080 IDH1KD tx, IL1B secr inh)
CC(=O)c1ccc(NC(=O)Cn2cc(S(=O)(=O)Cc3cccc(Cl)c3)c3ccccc32)cc1	DT40 TDP1 CPT 23.1µM, DT40 TDP1 no CPT 23.1µM (no result: HT1080-NT tox, HT1080 IDH1KD tx, IL1B secr inh)
Cc1cc(C)n2c(NC3CCCC3)c(-c3ccc(F)cc3)nc2n1	12-LOX inh inconclusive, DT40 TDP1 CPT inconclusive, DT40 TDP1 no CPT 18.4µM
CCCN1C(=O)C2(c3ccccc31)c1c(oc3ccccc3c1=O)C(=O)N2CCCOC(C)C (configuration not stated)	DT40 TDP1 CPT inconclusive, DT40 TDP1 no CPT inconclusive (no result: HT1080-NT tox, HT1080 IDH1KD tx, IL1B secr inh)
Cn1c(=O)c2c(nc(CN3CCN(CCO)CC3)n2CCCO)n(C)c1=O	none (no result: HT1080-NT tox, HT1080 IDH1KD tx, DT40 TDP1 CPT, IL1B secr inh, DT40 TDP1 no CPT)
Cc1cccc(OCC(=O)Nc2cc(C)on2)c1	none
COc1ccc(C2Cn3cnc(C(=O)N4CCC(C(=O)NCC5CCCCC5)CC4)c3CO2)cc1 (configuration not stated)	none (no result: HT1080-NT tox, HT1080 IDH1KD tx, DT40 TDP1 CPT, IL1B secr inh, DT40 TDP1 no CPT)
COC(=O)C1CSC2c3ccccc3C(=O)N12 (configuration not stated)	DT40 TDP1 CPT 18.4µM, DT40 TDP1 no CPT inconclusive
O=c1c2ccccc2nnn1COc1cccc(Cl)c1	DT40 TDP1 no CPT 18µM
O=C(NOCC1CC1)c1ccc(F)c(F)c1Nc1ccc(I)cc1Cl	DT40 TDP1 CPT inconclusive, DT40 TDP1 no CPT 15µM (no result: HT1080-NT tox, HT1080 IDH1KD tx, IL1B secr inh)
c1ccc(Cn2c(SCc3nc4ccccc4s3)nnc2-c2ccco2)cc1	DT40 TDP1 CPT 15µM, DT40 TDP1 no CPT inconclusive
CC(C)Sc1nc(N2CCCCC2)c2c(c1C#N)CCCC2	none (no result: HT1080-NT tox, HT1080 IDH1KD tx, DT40 TDP1 CPT, IL1B secr inh, DT40 TDP1 no CPT)
